Source: PubChem
Tg IFNy HTS: T. gondii growth inhibition under IFN-gamma; Toxoplasma gondii growth in IFN-gamma-treated host cells; hits give low values; activity change, negative = inhibition, % (no concentration beside the values); 3.8% of 69,000 active; in the data active means activity change below about -70%, passing the limit was not always enough;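 further: host cells are HeLa cells infected with Toxoplasma gondii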
Each line names hits and unclear results; the compound was inactive in the other large screens; ! = not active in a repeat. Shown is part of a subset that was picked to be rich in hits.

COc1ccc(-c2nsc3c(SCc4ccccc4)ncnc23)cc1	none
Cc1ccc(Nc2nc(C(=O)Nc3cc(Cl)ccc3C)nc3ccccc23)cc1	none
Cc1cc(CN2CCC3(CC2)C(=O)NCCN3CC2CC2)oc1C	none
Fc1ccc(N2CCC3(CC2)CC(c2cccnc2)CO3)cc1 (stereo unspecified)	Tg IFNy HTS -82
CN1CCCC1(Cc1ccccc1)C(=O)O (stereo unspecified)	none
Cn1cnc2c1C(C(=O)N1CCCC(O)C1)N(Cc1ccccc1)CC2 (stereo unspecified)	none
C=CCn1c2ccccc2n2c(C(=O)CC)c(-c3ccccc3)nc12	Tg IFNy HTS -98
CCCN(CCC)S(=O)(=O)c1ccc(C(=O)O)cc1	none
CSc1nnc(-c2ccccc2)n1C	none
COc1cc2c(cc1O)CC[C@@H]1[C@@H]2CC[C@]2(C)[C@@H](O)CC[C@@H]12	Tg IFNy HTS -83!
Nc1ccc(-c2ccc3ncc4ccc(=O)n(-c5cccc(C(F)(F)F)c5)c4c3c2)cn1	Tg IFNy HTS -75.9
CCOC(=O)CC1(NC(=O)N2CCC3(CC2)Nc2cc(OC)ccc2-n2cccc23)CCCCC1	none
COc1ccc(-n2c(=O)c(C(=O)Nc3ccc(C)c(F)c3)c(O)c3cccnc32)cc1	none
Cc1nccn1CCN(C)c1cc(NC2CC2)nc(N)n1	none
Cc1nnsc1CNC(=O)CC1COc2ccc(C(=O)N(C)C)cc2N1C (stereo unspecified)	none
COc1cc(Nc2c(C#N)cnc3cc(OCCCN4CCN(C)CC4)c(OC)cc23)c(Cl)cc1Cl	Tg IFNy HTS -79
COc1ccccc1C(=O)N1CCN(c2nc(C)nc3ccc(N4CCOCC4)cc23)CC1	none
O=C(c1ccc2n[nH]nc2c1)N1CCC(c2[nH]ncc2Cc2ccccc2)CC1	none
CCC(C)NC(=O)c1nc(-c2cccc(F)c2)n2c1CCCCC2 (stereo unspecified)	Tg IFNy HTS -97.8
CC(C)c1ccc(NC(=O)CN2C(=O)CCc3cc(S(=O)(=O)N4CCCCC4C)ccc32)cc1 (stereo unspecified)	Tg IFNy HTS -75
Cn1cc(N2CC3(CCN(S(C)(=O)=O)C3)CC2=O)cn1 (stereo unspecified)	none
Cc1cc(C)cc(NC(=O)CN2C(=O)CCc3cc(S(=O)(=O)N4CCC(C)CC4)ccc32)c1	none
Cc1cc(C)n(CC2(CNC(=O)CN3CCCN(C)CC3)CC2)n1	none
Cc1ccc(-c2ncc(CN(Cc3ccccc3)Cc3cccc(C)n3)cn2)cc1	Tg IFNy HTS -79
O=C(Nc1ccccc1)OCC(CN1CCCCC1)OC(=O)Nc1ccccc1 (stereo unspecified)	none
Cc1occc1C(=O)N1CCCn2c(nc(Cn3ccnc3)cc2=O)C1	none
COc1ccc(C(=O)NCCc2sc(-c3ccc(C)cc3)nc2C)cc1OC	none
COc1ccc(CNC(=O)c2nc3c(s2)CCN(C(=O)CC(C)C)CC3)cc1	none
CC(C)OC(=O)OCOP(=O)(CO[C@H](C)Cn1cnc2c(N)ncnc21)OCOC(=O)OC(C)C	Tg IFNy HTS -78
C=CCOCC1CN(C2CCOC2)Cc2ccnn2C1 (stereo unspecified)	none
Cc1cnc(C)c(N2CCC3(CCCO3)CC2)n1	none
COc1ccc(-c2coc3cc(O)cc(O)c3c2=O)cc1	none
COc1cccc(S(=O)(=O)N2C[C@@H]3N[C@H](C2)C3c2ccc(-c3ccccc3F)cc2)c1 (stereo partly specified)	none
COc1ccc(S(=O)(=O)N2CCC3(CC2)Nc2cc(C)ccc2-n2cccc23)cc1Cl	none
Fc1ccc(-n2cc(C3Nc4ccccc4CO3)cn2)cc1 (stereo unspecified)	none
Clc1cccc(Nc2nnc(-c3ccccc3)c3ccccc23)c1	none
COc1ccc(C(=O)/C=C/c2ccc(OC(=O)c3cc(OC)c(OC)c(OC)c3)cc2)cc1	none
O=C(Cn1ncc2c(N3CCCCCC3)ncnc21)Nc1ccc(OC(F)(F)F)cc1	Tg IFNy HTS -98
c1ccc(CNc2ncnc3ccccc23)cc1	none
O=C(CCC1CCCC1)N1CCc2c([nH]c3ccccc23)C1c1cccnc1 (stereo unspecified)	none
CCc1cccc(NC(=O)C2=C(C)C(=O)OC23CCN(C(C)C)CC3)c1	none
Cc1cccc(NC(=O)N2CCC[C@@]3(C(=O)N(C)C)CN(c4ccccn4)C[C@H]3C2)c1	none
O=C(COc1ccc(F)cc1)N1CCC2(CC1)Nc1ccc(Cl)cc1-n1cccc12	Tg IFNy HTS -115
Cn1cnc2cc(C(=O)Nc3ccc4c(c3)nc(C(F)(F)F)n4C)ccc21	none
COc1cccc(Cl)c1-c1cnc(-n2cnnc2)cc1C	none
O=C(COc1ccc(Cl)cc1)N1CCC2(CC1)Nc1ccc(Cl)cc1-n1cccc12	none
CC[C@@H]1C[C@H](C(F)(F)F)n2nc(C3CCN(C(=O)c4cc(C(C)C)on4)C3)cc2N1 (stereo partly specified)	none
c1nc2c(c(N3CCOCC3)n1)CCNCC2	none
Cc1cccc(-c2nc(Cn3nnc(-c4nc(-c5ccc(Cl)c(F)c5)no4)c3C)c(C)o2)c1	none
O=C(c1csc(-c2ccc(N3CCCC3)nc2)n1)N1CCC2(CC1)OCCO2	none
CN1CCCN(C(=O)c2ncn3c(C4CCN(S(C)(=O)=O)CC4)ccnc23)CC1	none
CCCC(C)c1nnc(NC(=O)CCOCC)s1 (stereo unspecified)	none
CC(C)C[C@H](NC(=O)[C@@H](O)[C@H](N)Cc1ccccc1)C(=O)O	none
C=CCn1cc(CNC23CC4CC(C2)CC(n2nnc(C)n2)(C4)C3)c(C)n1	none
CCOc1ccccc1NC(=O)CSc1ccc(Cl)cc1	none
CCN1CCc2ccc(=O)n(Cc3cccc(C)n3)c2CC1	none
CC(C)c1noc(CCNC(=O)c2ccccc2C2CCNC2)n1 (stereo unspecified)	none
Cc1nn(C(c2ccccc2)C(O)(c2ccccc2)c2ccccc2)c(C)c1Br (stereo unspecified)	none
CCOc1ccc(NC(=O)C(=O)NCCc2csc(-c3ccc(Cl)cc3)n2)cc1	none
Nc1c(C(=O)N2CCOCC2)sc2nc3c(cc12)CCCCC3	none
CN(C)C(=O)N1CCC(n2cccn2)c2cc(NC(=O)c3ccco3)ccc21 (stereo unspecified)	none
Cc1noc(C)c1CN1CCCC2(CCN(S(=O)(=O)c3cccc(F)c3)C2)C1 (stereo unspecified)	none
OCC1(CCc2ccccc2)CCCN(c2ncccn2)C1 (stereo unspecified)	none
c1ccc(CN2CCOCC3(CC(Cn4cnnc4)CO3)C2)cc1 (stereo unspecified)	none
O=C(Cn1c(=O)cc(C(=O)N2CCCC2)c2ccccc21)Nc1cccc(F)c1	none
COCC1CCCN(C(=O)c2ccc(-c3cccnc3)nc2)C1 (stereo unspecified)	none
CCCCc1cc(C)c2[nH]c(=O)cc(C)c2c1	Tg IFNy HTS -88
C/C=C/c1ccc2c(c1)O[C@H](CN(C)C(=O)Nc1ccc(OC)cc1)[C@H](C)CN([C@@H](C)CO)S2(=O)=O	none
Nc1nc(NCCc2ccc(O)cc2)nc2nc(-c3ccco3)nn12	Tg IFNy HTS -80
Cc1cc(C)n(Cc2nc(-c3ccc(NC(=O)c4ccc(F)c(F)c4)cc3)oc2C)n1	none
Clc1cccc(-c2nnc(-c3nc(NCc4cccnc4)c4ccccc4n3)o2)c1	none
